# Source: PubChem BioAssay (several laboratories)
# CHT block: inhibits the human high affinity choline transporter. Q9GZV3. CHT-expressing cells, membrane potential dye, choline response; active compounds read low. B-score at 10 µM. 310,000 compounds, 0.86% hits. AID 488975;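 active = B-score over 3 SD under the library average, and starting fluorescence ratio not unusually high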;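 also: choline stimulus applied at its EC90 after an EC20 pre-addition; B-score computed on integrated fluorescence ratio after choline addition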
# Target sequence (Q9GZV3 whole entry, looked up): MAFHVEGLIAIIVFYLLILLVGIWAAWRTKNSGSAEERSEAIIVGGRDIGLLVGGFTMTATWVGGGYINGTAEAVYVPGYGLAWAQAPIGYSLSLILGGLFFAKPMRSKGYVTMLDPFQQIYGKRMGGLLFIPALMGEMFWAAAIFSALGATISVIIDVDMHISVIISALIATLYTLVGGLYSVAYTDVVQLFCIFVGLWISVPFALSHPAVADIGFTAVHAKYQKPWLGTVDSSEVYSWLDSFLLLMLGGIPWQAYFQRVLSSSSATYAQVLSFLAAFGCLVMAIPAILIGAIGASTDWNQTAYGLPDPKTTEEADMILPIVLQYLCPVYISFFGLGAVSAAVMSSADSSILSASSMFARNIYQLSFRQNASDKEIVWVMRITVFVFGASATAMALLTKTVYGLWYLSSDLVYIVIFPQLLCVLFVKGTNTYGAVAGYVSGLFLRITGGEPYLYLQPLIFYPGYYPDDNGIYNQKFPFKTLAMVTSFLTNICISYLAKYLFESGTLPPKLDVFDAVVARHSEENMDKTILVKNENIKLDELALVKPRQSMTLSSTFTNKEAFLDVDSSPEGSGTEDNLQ
# NALP1 yeast inh: NALP1 inhibition | S. cerevisiae NALP1/ASC/caspase-1 growth, X-gal OD620, 72 h | inhibition, % at 10 µM | 280,000 compounds, 0.61% hits; in the data active = inhibition mostly above about 24%, no sharp cut-off; inactive = mostly below about 32%
# Mot1-301 SUMO: inhibitors of SUMOylation pathway: yeast Mot1-301 growth rescue; S. cerevisiae Mot1-301 growth rescue, ATP luminescence, 38.5C; percent above DMSO median, 100 means doubled; growth rescue, % at 18.8 µM; 320,000 compounds, 1% hits; AID 2716;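 active = every valid replicate shows activation above 250% relative to neutral control wells; inactive = the rest, any valid replicate at or below 250%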;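 also: OY570 slx delta 5 strain wells were the positive control but not used for scaling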
# NALP3 yeast inh: inhibitors of NALP3 inflammasome in yeast; AID 2825; Yeast reconstituted NLRP3/ASC/caspase-1, beta-gal luminescence, 24 h; 330,000 compounds, 0.39% hits; inhibition, % at 10 µM;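 active = inhibition of 50% or more; inactive = inhibition below 50%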;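 also: plate controls were induced DMSO wells for no effect and uninduced yeast grown without galactose for full effect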
# CHT PAM: allosteric activators of human choline transporter CHT; Q9GZV3; CHT-expressing cells, membrane potential dye, choline EC20; active compounds read high; LV-AA mutant CHT in HEK293 cells; B-score at 10 µM; 310,000 compounds, 0.49% hits; AID 488977;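 active = initial fluorescence not abnormally high and integrated response B-score, plate-corrected, over 3 SD above library mean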
# Bfl-1 A1 inh: inhibitors of the anti-apoptotic protein A1, read as caspase activation. MEF A1-2A-BIM cells, Caspase-Glo 3/7 luminescence, 3 h; percent of clofoctol response, vehicle zero. caspase activation, % (no concentration beside the values). 330,000 compounds, 0.066% hits. AID 2462;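 active = over half of replicate activation scores above 10%, or exactly half above 10 with the replicate mean above 10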
# Mot1 SUMO dose: SUMO pathway inhibitors in yeast Mot1-301 growth; shares compounds with Mot1-301 SUMO; S. cerevisiae Mot1-301 galactose growth, ATP luminescence, 24 h; -100 = growth of slx-deleted rescue strain; growth activity, percent, % at 42 µM; 2,300 tested, under 10 active; AID 493004;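 active = Signal drops as the depositor expects, and the fitted half-maximal dose is no more than ten times the top valid tested dose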;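 also: more negative values mean stronger growth rescue toward the control strain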
# * hit, by the source's call; i = inactive; · = no result shown; + = active, no number; ! = not confirmed by another sample; [ ] = another dose, or the depositor's remark. Compounds with a hit are over-represented: about 3% of the library has one in this group of screens.
SMILES,CHT block,NALP1 yeast inh,Mot1-301 SUMO,NALP3 yeast inh,CHT PAM,Bfl-1 A1 inh,Mot1 SUMO dose
COC(=O)C1C2C=CC3(CN(CCc4ccccc4)C(=O)C13)O2 (centres undefined),i,22,429*,0,i,0,0[21 µM]
O=C(CSc1nc2ccc(Cl)cc2[nH]1)NCc1ccco1,i,5,358*,3,i,0,0
COc1ccc(OC)c(Cc2nnc(CCC(=O)NCc3ccsc3)o2)c1,i,10,+,25,i,-2,0
Cc1[nH]c2ccccc2c1CN1CCC(Cc2ccccc2)CC1,i,18,12,17,i,0,·
O=C(CSc1nnc(-c2ccccc2Cl)o1)Oc1ccc(Br)cc1,i,7,501*,13,i,0,0
C/C(=N/NC(=O)c1ccncc1)c1ccc(NC(=O)c2ccccc2)cc1,i,14,-1,6,i,-1,·
COc1cc(C(=O)OC(C)CN2CCCCC2)cc(OC)c1OC (centres undefined),i,4,-1,21,i,0,·
CCOc1ccc(/C=C2\SC(=S)N(CCC(=O)O)C2=O)cc1,i,-12,-3,21,i,-4,·
CC(=O)N1CCC2(CC1)CC(=O)c1cc(OCC(=O)N3CCCC3)ccc1O2,i,-6,488*,5,i,0,1
O=C(CCSc1ccccc1)Nc1ncccn1,i,32,731*,4,i,0,0
O=C(Nc1ccc(F)cc1)c1ccc(CSc2ccccc2)o1,i,39,+,-11,i,-1,0
CC(=O)Nc1ccc(S(=O)(=O)NCCC(=O)N2CCC(Cc3ccccc3)CC2)cc1,·,·,-9,9,·,0,·
CC(C)(CC(=O)O)CC(=O)N1CCN(c2nc3cc(Cl)ccc3s2)CC1,i,3,-26,11,i,0,·
COCCN1C(=O)/C(=C/c2cc3c(cc2Br)OCO3)NC1=S,i,-16,603*,7,i,0,-1
COc1ccc(-c2nc(CN3CCC(C(=O)NC4CC4)CC3)c(C)o2)cc1OC,i,-4,-5,3,i,0,·
Nc1nc(C(=O)N2CCOCC2)nn1S(=O)(=O)c1ccc(Cl)cc1,i,7,89,5,i,0,·
C#CC[N+](C)(C)CC#Cc1ccc(C)cc1,i,5,-14,7,i,0,·
O=C(CN(c1ccccc1)S(=O)(=O)c1ccc(F)cc1)NCc1cccs1,·,·,-18,12,·,0,·
Cn1c(=O)cc(SCC(=O)NCC2CCCO2)c2ccc(Cl)cc21 (centres undefined),i,4,74,-1,i,0,·
CCOc1ccc(C(=O)c2cccs2)cc1,i,8,387*,25,i,-1,0
Cc1c(C)n(CC(O)CN2CCOCC2)c2ccccc12 (centres undefined),i,-1,3,12,i,0,·
Cc1ccc(-c2nc3ncccn3c2NC2CCCC2)o1,i,10,-4,23,i,2,·
Cc1cc(CNC(=O)COC(=O)Cn2[nH]c(=O)c3ccccc3c2=O)cc(C)c1O,i,·,6,8,i,0,·
COc1cc2c(cc1OC)C(c1ccccc1)N(C(=O)c1ccccc1)CC2 (centres undefined),i,17,-2,13,i,0,·
COc1cccc(OCC(=O)Nc2ccccc2C(=O)Nc2ccc(C(=O)O)cc2)c1,i,18,5,13,i,0,·
SMILES,CHT block,NALP1 yeast inh,Mot1-301 SUMO,NALP3 yeast inh,CHT PAM,Bfl-1 A1 inh,Mot1 SUMO dose
Oc1ccc(Br)cc1/C=N/n1c(COc2ccccc2)n[nH]c1=S,i,-5,679*,32,i,0,0
COC(=O)COc1ccccc1C(N)=O,i,0,-17,1,i,1,·
Cc1nn(C(C)C(=O)c2cccc(Cl)c2)c(C)c1[N+](=O)[O-] (centres undefined),i,10,8,6,i,0,·
Cc1nnc(SCC(=O)NC2CCCC(C)C2C)n1N (centres undefined),·,·,-18,0,·,1,·
COc1ccc(NC(=O)c2ccc(-c3csc(C)n3)cc2)cc1,i,25,796*,22,i,-1,0
COc1ccccc1CNC(=O)C(C)Sc1ccc(C)cc1 (centres undefined),i,-3,416*,18,i,1,0
CCOC(=O)c1cccc(NC(=O)C2CCCN(S(=O)(=O)c3c(C)n[nH]c3C)C2)c1 (centres undefined),i,4,458*,-4,i,0,1
COc1ccc(C(=O)CSc2nnc3ccc(-c4ccccn4)nn23)cc1,i,-5,745*,4,i,1,1
Cc1ccsc1C(=O)NCCc1ccc(S(N)(=O)=O)cc1,i,27,765*,3,i,0,0
CCOc1cc(-c2nc3ccccc3s2)ccc1O,i,14,7,28,i,0,·
CN(C)CC/C=C1\c2ccccc2Sc2ccc(Cl)cc21,i,32,497*!,29,i,0,0
CCN(C(=O)Cn1nc(C)c([N+](=O)[O-])c1C)c1c(N)n(Cc2ccccc2)c(=O)[nH]c1=O,i,·,376*,9,i,0,1
COc1cc([N+](=O)[O-])ccc1-c1ccc(/C=N\n2cnnc2)o1,i,10,-2,1,i,0,·
COc1ccc(N=C2SC(C(=O)O)CC(=O)N2Cc2ccc(OC)c(OC)c2)cc1 (centres undefined),i,8,529*,8,i,1,1
COc1ccc(S(=O)(=O)N2CCCC2)cc1Br,i,-2,-5,16,i,1,·
CC1CCCC(C)N1CCCNC(=O)c1csc2c1CCCCC2 (centres undefined),i,17,459*,13,i,0,1
